From PubChem BioAssay
The source made the active and inactive calls.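 The calls were made as follows, unless noted: active = aptamer binding inhibition above 30%, about 3 SD of noise from non-fluorescent compounds; inactive = inhibition at or below 30%.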

Key:
[1] = reduced mouse 2C T cell binding to pMHC/ICAM-1 vesicles – MLPCN validation set, flow cytometry, LFA-1/ICAM-1 modulator project, pilot screen (AID 2523;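 active = response below a set limit, under 55% cells CD8-positive and vesicle-bound, and CD8 cells' 90th-percentile brightness under 279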;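 as to vesicle binding response: mean PE anti-B7-1 fluorescence of CD8+ cells relative to row control; 100% = QL9-loaded vesicles with DMSO vehicle in the same plate row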); details: 2C mouse CD8+ T cells, at 7 µM, stronger effect = lower value; double positive events: measured here: CD8+/vesicle+ event percentage
[2] = target: Integrin beta-1 (Homo sapiens) + Integrin alpha-4 (Homo sapiens) (UniProt P13612+P05556); experiment: alpha4beta1 integrin LIBS antibody binding reduction – U937 cells, HUTS-21 mAb, flow cytometry, validation set, VLA-4 allosteric modulator project, pilot screen (AID 2674;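 active = inhibition above 50%, about 3 SD of the validation set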;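 also: antibody binding induced by the VLA-4 ligand LDV present at three times its Kd; 0% = LDV ligand with antibody and no compound and 100% = antibody without LDV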); details: HUTS-21 LIBS mAb binding, at 6.7 µM, stronger effect = higher value, binding induced by LDV ligand
[3] = calorie-restriction mimetic ROS inhibitors, yeast – validation compound set, pilot screen (AID 2706;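 active = superoxide response below 65% of plate, a cut near 3 SD across the whole screen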;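 also: yeast exposed to compound for one week at 30 degrees C before staining; 100% = mean of all compound wells on the same plate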); details: S. cerevisiae aging, superoxide DHE fluorescence; at 10 µM, stronger effect = lower value
[4] = target: Beta-adrenergic receptor kinase 1 (Homo sapiens) (UniProt P25098); experiment: GRK2 binders displacing RNA aptamer, biochemical, validation, human GRK2, bead flow cytometry (AID 488806); details: bead-bound GRK2, FAM-aptamer displacement, at 10 µM, stronger effect = higher value
[5] = target: Beta-2 adrenergic receptor (Homo sapiens) (UniProt P07550); experiment: agonist-induced loss of surface beta2AR – cell-based, FAP fluorogen, flow cytometry, validation set, pilot screen (AID 504459;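 active = percent response above 42, roughly 3 SD of non-fluorescent test compounds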;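 also: agonist-driven loss of surface beta2AR via internalization measured by FAP dye flow cytometry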); details: Am2.2-beta2AR cells, at 10 µM, stronger effect = higher value
[6] = target: AP-2 complex subunit beta (Homo sapiens) (UniProt P63010); experiment: beta-arrestin/AP2 interaction blockers – biochemical, validation set, GST-AP2 beads, flow cytometry, pilot screen (AID 504541;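 active = inhibition above 54%, about 3 SD of non-fluorescent compounds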;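 also: AP2 carries R879A mutation and is captured from E. coli lysate; bead-bound FITC arrestin peptide fluorescence measuring arrestin peptide binding to AP2; 0% = DMSO wells and 100% = excess unlabeled arrestin peptide control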); details: FITC arrestin peptide, at 10 µM, stronger effect = higher value, AP2 beta2 appendage fragment, R879A mutant
[7] = cytosolic pH regulators acting via V-ATPase – S. cerevisiae, pHLuorin, HTS validation (AID 504600; in the data active = response above about 15%;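 also: plate controls were DMSO for no effect and reference compound for full effect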); details: V-ATPase proton transport, at 10 µM, stronger effect = higher value
[8] = test system: anti-desmoglein-3 scFv antibody binding to human DSG3; experiment: blockers of pathogenic pemphigus antibody–desmoglein-3 binding – biochemical, validation compound set, bead-based, flow cytometry, pilot screen (AID 588368;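 active = binding below the plate cutoff, the plate median minus 3 SD, with a reading above zero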;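 also: signal is the median channel fluorescence of bead-bound GFP antibody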); details: Protein G beads, DSG3-Fc, scFv-GFP binding, at 10 µM, stronger effect = lower value
[9] = Nile Red efflux blockade in pump-expressing yeast – validation compound set, multiplex, phenotypic, pilot screen (AID 588506;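 active = efflux inhibition above 0.42, the validation set average plus 4 SD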;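 also: Nile Red retained in cells so higher fluorescence means more efflux inhibition; 0 = negative control wells and 1 = enniatin B 25 µM full block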); details: S. cerevisiae pump-expressing triplex, Nile Red efflux flow cytometry; at 10 µM; stronger effect = higher value; the pumps come from Candida albicans
[10] = target: ATP-binding cassette sub-family B member 6 (Homo sapiens) (UniProt Q9NP58); experiment: blockers of ABCB6-driven porphyrin uptake – K562-ABCB6 cells, flow cytometry, validation set, pilot screen (AID 588550;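 active = inhibition above the screen-wide mean plus 3 SD, about 51%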;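 also: 0% = DMSO wells and 100% = benzethonium chloride 70 µM positive control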); details: K562-ABCB6 porphyrin accumulation, 1 h, at 10 µM, stronger effect = higher value
[11] = AML differentiation inducers, ER-HoxA9 marrow cells – cell-based, GFP/MAC1 double positive, flow cytometry, validation set, primary screen (AID 588685;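 active = differentiation response of at least 50%, scaled between solvent and reference control, from cells with both markers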;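 also: compound exposure lasts four days before antibody staining and flow analysis; 0% = DMSO wells and 100% = 5 µM fulvestrant positive control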); details: stronger effect = higher value, normalized: vehicle 0, fulvestrant 100

Sequence of Beta-2 adrenergic receptor (Homo sapiens) (P07550 whole entry, looked up): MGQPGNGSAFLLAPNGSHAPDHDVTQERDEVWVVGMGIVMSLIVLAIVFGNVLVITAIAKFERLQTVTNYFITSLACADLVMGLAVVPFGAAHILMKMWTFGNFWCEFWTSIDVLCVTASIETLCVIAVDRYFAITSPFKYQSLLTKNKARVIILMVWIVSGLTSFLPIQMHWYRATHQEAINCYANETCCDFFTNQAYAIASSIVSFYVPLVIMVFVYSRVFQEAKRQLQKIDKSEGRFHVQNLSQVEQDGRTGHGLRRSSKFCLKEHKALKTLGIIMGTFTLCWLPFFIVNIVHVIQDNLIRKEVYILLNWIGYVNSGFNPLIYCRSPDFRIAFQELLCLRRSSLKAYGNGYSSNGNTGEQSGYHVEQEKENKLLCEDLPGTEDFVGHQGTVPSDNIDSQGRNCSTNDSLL
Sequence of Integrin beta-1 (Homo sapiens) + Integrin alpha-4 (Homo sapiens) (P05556 whole entry, looked up): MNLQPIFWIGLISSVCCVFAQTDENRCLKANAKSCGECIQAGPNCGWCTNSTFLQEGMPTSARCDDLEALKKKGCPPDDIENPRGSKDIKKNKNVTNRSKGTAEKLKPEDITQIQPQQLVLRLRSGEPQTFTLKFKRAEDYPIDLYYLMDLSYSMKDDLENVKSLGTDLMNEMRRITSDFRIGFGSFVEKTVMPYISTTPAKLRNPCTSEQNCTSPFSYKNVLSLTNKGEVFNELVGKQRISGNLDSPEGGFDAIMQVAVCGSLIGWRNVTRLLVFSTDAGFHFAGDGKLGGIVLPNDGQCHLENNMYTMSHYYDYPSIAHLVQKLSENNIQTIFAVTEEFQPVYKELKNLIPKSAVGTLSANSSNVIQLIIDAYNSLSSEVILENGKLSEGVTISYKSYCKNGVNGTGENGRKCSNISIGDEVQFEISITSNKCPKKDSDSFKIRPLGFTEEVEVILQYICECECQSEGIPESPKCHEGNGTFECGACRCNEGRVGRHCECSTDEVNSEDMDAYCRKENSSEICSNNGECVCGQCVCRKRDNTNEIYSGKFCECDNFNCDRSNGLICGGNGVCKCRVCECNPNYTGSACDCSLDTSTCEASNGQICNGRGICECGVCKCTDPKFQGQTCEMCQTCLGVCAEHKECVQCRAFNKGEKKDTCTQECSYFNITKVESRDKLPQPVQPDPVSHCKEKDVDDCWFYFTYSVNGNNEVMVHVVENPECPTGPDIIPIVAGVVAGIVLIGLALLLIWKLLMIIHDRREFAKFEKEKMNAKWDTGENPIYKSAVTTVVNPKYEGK
Sequence of Integrin beta-1 (Homo sapiens) + Integrin alpha-4 (Homo sapiens) (P13612 whole entry, looked up): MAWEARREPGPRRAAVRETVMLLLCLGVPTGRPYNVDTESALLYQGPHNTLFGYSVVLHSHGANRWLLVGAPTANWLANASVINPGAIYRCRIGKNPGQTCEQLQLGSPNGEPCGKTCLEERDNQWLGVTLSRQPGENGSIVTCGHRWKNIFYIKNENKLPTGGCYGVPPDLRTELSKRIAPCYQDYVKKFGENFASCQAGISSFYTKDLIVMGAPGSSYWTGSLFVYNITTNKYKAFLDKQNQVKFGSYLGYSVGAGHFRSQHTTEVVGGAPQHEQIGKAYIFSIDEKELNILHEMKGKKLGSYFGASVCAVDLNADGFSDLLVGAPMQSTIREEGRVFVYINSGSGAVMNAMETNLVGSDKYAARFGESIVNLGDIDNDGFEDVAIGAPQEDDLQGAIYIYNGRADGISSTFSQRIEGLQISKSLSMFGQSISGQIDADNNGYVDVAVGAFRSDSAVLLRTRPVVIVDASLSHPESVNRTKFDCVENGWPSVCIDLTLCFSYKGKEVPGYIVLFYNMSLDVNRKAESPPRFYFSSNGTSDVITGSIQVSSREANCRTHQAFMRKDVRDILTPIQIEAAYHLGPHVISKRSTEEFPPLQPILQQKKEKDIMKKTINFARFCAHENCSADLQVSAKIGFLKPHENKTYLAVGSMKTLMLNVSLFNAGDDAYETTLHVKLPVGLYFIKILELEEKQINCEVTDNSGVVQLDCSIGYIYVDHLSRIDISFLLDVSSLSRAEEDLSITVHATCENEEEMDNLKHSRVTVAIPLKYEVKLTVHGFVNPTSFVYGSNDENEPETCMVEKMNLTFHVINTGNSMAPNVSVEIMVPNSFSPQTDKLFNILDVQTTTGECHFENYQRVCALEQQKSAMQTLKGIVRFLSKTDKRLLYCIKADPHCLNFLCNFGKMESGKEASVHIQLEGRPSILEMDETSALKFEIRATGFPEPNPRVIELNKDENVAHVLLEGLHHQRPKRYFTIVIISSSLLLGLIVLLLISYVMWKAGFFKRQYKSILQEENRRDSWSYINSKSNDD
Sequence of ATP-binding cassette sub-family B member 6 (Homo sapiens) (Q9NP58 whole entry, looked up): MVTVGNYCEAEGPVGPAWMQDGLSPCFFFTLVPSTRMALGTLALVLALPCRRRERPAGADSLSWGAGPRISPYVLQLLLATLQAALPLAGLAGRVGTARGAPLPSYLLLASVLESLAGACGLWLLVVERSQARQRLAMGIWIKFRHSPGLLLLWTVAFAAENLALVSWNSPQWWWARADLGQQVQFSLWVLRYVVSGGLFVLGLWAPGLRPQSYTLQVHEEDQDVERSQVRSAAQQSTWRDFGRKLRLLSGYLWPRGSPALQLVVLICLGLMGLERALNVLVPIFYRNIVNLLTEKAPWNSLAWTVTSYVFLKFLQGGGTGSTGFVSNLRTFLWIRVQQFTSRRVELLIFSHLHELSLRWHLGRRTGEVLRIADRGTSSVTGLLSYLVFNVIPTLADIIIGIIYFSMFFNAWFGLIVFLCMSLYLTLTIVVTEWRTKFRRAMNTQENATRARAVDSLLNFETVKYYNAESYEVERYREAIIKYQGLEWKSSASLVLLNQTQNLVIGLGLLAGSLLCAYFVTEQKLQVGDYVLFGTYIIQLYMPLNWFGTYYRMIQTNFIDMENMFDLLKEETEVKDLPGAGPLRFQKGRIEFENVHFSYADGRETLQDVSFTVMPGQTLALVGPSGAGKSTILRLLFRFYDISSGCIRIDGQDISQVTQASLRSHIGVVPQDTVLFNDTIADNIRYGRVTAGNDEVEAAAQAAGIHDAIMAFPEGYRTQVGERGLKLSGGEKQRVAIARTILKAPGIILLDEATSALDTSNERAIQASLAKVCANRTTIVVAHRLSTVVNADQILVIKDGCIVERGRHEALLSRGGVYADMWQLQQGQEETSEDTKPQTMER
Sequence of Beta-adrenergic receptor kinase 1 (Homo sapiens) (P25098 whole entry, looked up): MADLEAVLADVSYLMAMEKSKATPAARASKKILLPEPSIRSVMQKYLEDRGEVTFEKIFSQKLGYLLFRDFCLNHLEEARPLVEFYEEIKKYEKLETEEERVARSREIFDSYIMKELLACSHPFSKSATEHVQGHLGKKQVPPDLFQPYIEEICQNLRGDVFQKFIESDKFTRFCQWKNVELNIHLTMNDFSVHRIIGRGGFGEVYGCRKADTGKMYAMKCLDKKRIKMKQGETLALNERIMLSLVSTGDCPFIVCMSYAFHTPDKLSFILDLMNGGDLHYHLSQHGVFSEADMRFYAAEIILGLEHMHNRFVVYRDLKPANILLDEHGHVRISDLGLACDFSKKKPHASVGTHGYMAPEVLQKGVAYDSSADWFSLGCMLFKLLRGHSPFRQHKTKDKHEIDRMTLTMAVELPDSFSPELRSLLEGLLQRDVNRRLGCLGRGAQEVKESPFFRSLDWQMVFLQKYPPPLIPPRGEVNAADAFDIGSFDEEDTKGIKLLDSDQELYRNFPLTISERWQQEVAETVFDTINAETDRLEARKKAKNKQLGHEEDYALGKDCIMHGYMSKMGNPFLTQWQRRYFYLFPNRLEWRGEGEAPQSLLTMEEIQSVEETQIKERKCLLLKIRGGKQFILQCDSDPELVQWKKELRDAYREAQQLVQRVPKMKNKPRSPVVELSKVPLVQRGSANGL
Sequence of AP-2 complex subunit beta (Homo sapiens) (P63010 whole entry, looked up, the tested form may be a part, one chain of several): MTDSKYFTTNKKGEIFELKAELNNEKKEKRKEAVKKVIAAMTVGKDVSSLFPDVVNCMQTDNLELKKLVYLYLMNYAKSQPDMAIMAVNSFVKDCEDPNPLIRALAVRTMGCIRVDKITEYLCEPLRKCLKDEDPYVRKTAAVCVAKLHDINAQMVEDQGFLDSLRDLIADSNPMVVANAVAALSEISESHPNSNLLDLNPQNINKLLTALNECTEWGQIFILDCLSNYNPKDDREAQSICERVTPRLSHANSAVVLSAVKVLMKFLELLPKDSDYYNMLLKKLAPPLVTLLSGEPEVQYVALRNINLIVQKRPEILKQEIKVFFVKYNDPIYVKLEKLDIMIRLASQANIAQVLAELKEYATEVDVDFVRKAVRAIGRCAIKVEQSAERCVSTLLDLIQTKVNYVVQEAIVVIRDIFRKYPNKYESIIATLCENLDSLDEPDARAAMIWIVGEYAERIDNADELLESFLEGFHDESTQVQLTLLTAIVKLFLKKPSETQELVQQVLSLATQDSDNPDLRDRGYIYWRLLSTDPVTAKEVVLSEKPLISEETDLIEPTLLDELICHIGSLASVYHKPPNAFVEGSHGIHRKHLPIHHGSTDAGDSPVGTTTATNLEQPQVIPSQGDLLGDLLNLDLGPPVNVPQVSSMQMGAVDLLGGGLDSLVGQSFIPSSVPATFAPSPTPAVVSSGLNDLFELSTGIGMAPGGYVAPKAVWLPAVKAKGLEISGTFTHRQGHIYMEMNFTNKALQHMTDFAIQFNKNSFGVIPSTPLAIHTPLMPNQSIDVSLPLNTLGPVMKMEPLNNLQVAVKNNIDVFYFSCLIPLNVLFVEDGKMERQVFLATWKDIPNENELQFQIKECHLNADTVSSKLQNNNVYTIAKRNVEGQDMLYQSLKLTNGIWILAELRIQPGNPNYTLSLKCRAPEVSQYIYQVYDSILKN

O=C(/C=C/c1ccccc1)/C=C/c1ccccc1
inactive: vesicle binding response [1] 434% | inhibition [2] 21.4% | superoxide response (% of plate) [3] 105% | aptamer binding inhibition [4] 2% | inhibition [6] -3.48% | response [7] 0.62% | binding (% of control) [8] 96.6% | efflux inhibition (fraction of control) [9] -0.17 | inhibition [10] 2% | differentiation response [11] -16.8%
69.3%: double positive events [1]
active: response [5] 48.5%

C=C(C)c1nc2cc(OC)c(OC)cc2c(=O)o1
inactive: vesicle binding response [1] 181% | inhibition [2] -9.06% | superoxide response (% of plate) [3] 96.8% | aptamer binding inhibition [4] 0% | response [5] -1.85% | inhibition [6] 0.91% | response [7] 2.81% | binding (% of control) [8] 105% | efflux inhibition (fraction of control) [9] -0.46 | inhibition [10] 11% | differentiation response [11] 9.01%
66.2%: double positive events [1]

COc1ccc(O)c(N)c1
active: response [5] 76.4%
inactive: vesicle binding response [1] 381% | inhibition [2] -22.3% | superoxide response (% of plate) [3] 104% | aptamer binding inhibition [4] 5% | inhibition [6] 20.1% | response [7] 3.74% | binding (% of control) [8] 99.1% | efflux inhibition (fraction of control) [9] -0.1 | inhibition [10] 7% | differentiation response [11] -0.8%
70.2%: double positive events [1]

Cc1oc(/C=N/NC(=O)CC2(C)OCCO2)cc1Br
60.6%: double positive events [1]
active: response [7] 68.3%
inactive: vesicle binding response [1] 93.4% | inhibition [2] 4.27% | superoxide response (% of plate) [3] 107% | aptamer binding inhibition [4] -3% | response [5] 4.99% | inhibition [6] 0.64% | binding (% of control) [8] 104% | efflux inhibition (fraction of control) [9] -0.245 | inhibition [10] 18% | differentiation response [11] -0.18%

CN1[C@@H](CC(=O)c2ccccc2)CCC[C@H]1C[C@H](O)c1ccccc1
61.3%: double positive events [1]
inactive: vesicle binding response [1] 176% | inhibition [2] 6.4% | superoxide response (% of plate) [3] 93.3% | aptamer binding inhibition [4] 4% | response [5] 12.9% | inhibition [6] -9.53% | response [7] 3.14% | binding (% of control) [8] 103% | efflux inhibition (fraction of control) [9] -0.06 | inhibition [10] 3% | differentiation response [11] -0.8%

CC(=O)N(CCC1(C(C)C)CCOC(C)(C)C1)Cc1ccco1 (stereo unspecified)
inactive: vesicle binding response [1] 276% | inhibition [2] -16.8% | superoxide response (% of plate) [3] 94.3% | aptamer binding inhibition [4] -4% | response [5] 3.66% | inhibition [6] 0.1% | response [7] -0.44% | binding (% of control) [8] 105% | efflux inhibition (fraction of control) [9] -0.09 | inhibition [10] 11% | differentiation response [11] 12.3%
64.3%: double positive events [1]

COc1ccc(/C=C\C(=O)c2c(O)ccc3c(C)cc(=O)oc23)cc1OC
60.8%: double positive events [1]
inactive: vesicle binding response [1] 182% | inhibition [2] 14.2% | superoxide response (% of plate) [3] 94.3% | aptamer binding inhibition [4] 1% | response [5] 16.8% | response [7] -0.16% | binding (% of control) [8] 106% | efflux inhibition (fraction of control) [9] 0.29 | inhibition [10] -4% | differentiation response [11] -1.05%
active: inhibition [6] 60.6%

CN1CCc2cccc3c2[C@@H]1Cc1ccc(O)c(O)c1-3
61%: double positive events [1]
inactive: vesicle binding response [1] 194% | inhibition [2] -38.6% | superoxide response (% of plate) [3] 93.1% | aptamer binding inhibition [4] 11% | response [5] 26.8% | inhibition [6] 6.55% | response [7] -9.4% | binding (% of control) [8] 100% | efflux inhibition (fraction of control) [9] -0.09 | inhibition [10] -20% | differentiation response [11] 5.85%

Cn1c2ccc(CC(=O)O)cc2c2cc(CC(=O)O)ccc21
inactive: vesicle binding response [1] 244% | inhibition [2] 10.5% | superoxide response (% of plate) [3] 92.3% | aptamer binding inhibition [4] 3% | response [5] -8.9% | inhibition [6] 2.08% | response [7] 1.83% | binding (% of control) [8] 101% | efflux inhibition (fraction of control) [9] -0.21 | inhibition [10] 6% | differentiation response [11] 8.8%
61.4%: double positive events [1]

O=C(CCCC(=O)OCC1CCCO1)OCC1CCCO1 (stereo unspecified)
65.5%: double positive events [1]
inactive: vesicle binding response [1] 131% | inhibition [2] 4.52% | superoxide response (% of plate) [3] 93.2% | aptamer binding inhibition [4] -3% | response [5] 2.91% | inhibition [6] -6.03% | response [7] 2.81% | binding (% of control) [8] 99.4% | efflux inhibition (fraction of control) [9] -0.02 | inhibition [10] 15% | differentiation response [11] 2.46%

CCc1cc(=O)oc2cc(OCC=C(C)C)ccc12
66.7%: double positive events [1]
inactive: vesicle binding response [1] 297% | inhibition [2] 26.9% | superoxide response (% of plate) [3] 89.5% | aptamer binding inhibition [4] 6% | response [5] 1.45% | inhibition [6] -1.05% | response [7] -0.58% | binding (% of control) [8] 103% | efflux inhibition (fraction of control) [9] -0.03 | inhibition [10] 3% | differentiation response [11] -18.4%

COc1cccc(N2CC34C=CC(O3)C(C(=O)O)C4C2=O)c1 (stereo unspecified)
inactive: vesicle binding response [1] 168% | inhibition [2] -19.5% | superoxide response (% of plate) [3] 97.6% | aptamer binding inhibition [4] 0% | response [5] -21.5% | inhibition [6] 28.1% | response [7] -2.62% | binding (% of control) [8] 102% | efflux inhibition (fraction of control) [9] 0.08 | inhibition [10] 3% | differentiation response [11] 44%
60.2%: double positive events [1]

COc1ccc(C(=O)[C@H]2[C@H]3C(=O)N(c4ccccc4)C(=O)[C@H]3C3C=CC=NN32)cc1 (stereo partly specified)
inactive: vesicle binding response [1] 227% | inhibition [2] -7.79% | superoxide response (% of plate) [3] 96.9% | aptamer binding inhibition [4] 3% | response [5] 0.22% | inhibition [6] 28.5% | response [7] -6.05% | binding (% of control) [8] 99.8% | efflux inhibition (fraction of control) [9] 0.01 | inhibition [10] -9% | differentiation response [11] -8.96%
62.9%: double positive events [1]
